Measurements from PubChem BioAssay (Tox21).
Active and inactive are the calls of the source. The call rests on the fitted dose curve; in most records, active means well fitted curve in the direction sought with a large enough effect in the repeat runs; inconclusive means weak or mixed curves; inactive means flat fitted curve, though single readings scatter.

Test: qHTS assay to test for compound auto fluorescence at 460 nm (blue) in HepG2 cells (AID 720687)
Details: autofluorescence 405/460 nm, 1 h; series mostly up to 91.3 µM
Description: U.S. Tox21 Program National Center for Advancing Translational Sciences [NCATS] NIH Chemical Genomics Center [NCGC] U.S. Environmental Protection Agency [EPA] National Institutes of Environmental Health Sciences [NIEHS] National Toxicology Program [NTP] U.S. Food and Drug Administration [FDA] Tox21 Assay Overview: Compound auto fluorescence often interferes with screening of the compound library against various biological targets and signaling pathways. Some of these compounds may have fluorophoric properties. Such properties may interfere with the assay outputs resulting in false positives and/or negatives. To decrease such complications and ensure the compound activities are relevant in terms of biological response, the Tox21 10K compound library was screened for auto fluorescence. From the fluorophores used as reporter signals in our screening assays, the auto fluorescence equivalencies of compounds against three fluorophores have been evaluated: Triamterene, Fluorescein and Rose Bengal sodium for blue, green and red fluorescence, respectively. The fluorescence intensities were measured using Excitation/Emission wavelengths at 405/460nm, 485/535nm and 540/590nm for blue, green and red labels, respectively. This assay includes the blue fluorescence data.
Tox21 Assay Protocol Summary: 2,000 HepG2 cells in 5 uL of culture medium (MEM containing 10% FBS) per well were dispensed into black wall/clear bottom 1536-well plates using a Multidrop Combi Dispenser (ThermoFisher Scientific, Waltham, MA). The assay plates were incubated overnight at 37 C to allow cell attachment to the well bottom, followed by the transfer of 23 nL compound or DMSO vehicle by a pintool work station (Kalypsys , San Diego, CA). After the assay plates were incubated for 1 hr at 37 C and 5% CO2, fluorescence intensities in the assay plates were measured by an Envision (PerkinElmer, Shelton, CT) plate reader using three labels for measuring blue, green and red fluorescence at […] 460, 535 and 590 nm respectively.
On the % scale 0 is the no-effect control and ±100 the full control effect.

Row | SMILES | outcome | fluorescence, % of fluorescent control
1 | Oc1ccccc1F | inactive | 
2 | FC(F)(F)C(F)(F)C(F)(F)C(F)(F)C(F)(F)C(F)(F)C(F)(F)C(F)(F)Br | inactive | 
3 | O=C1CCCCC1C1CCCCC1 (stereo not given) | inactive | 
4 | CCCCN1C[C@H](O)[C@@H](O)[C@H](O)[C@H]1CO | inactive | 
5 | O=C1Nc2ccc([N+](=O)[O-])cc2C1=O | inactive | 
6 | O=c1[nH]c(=O)n([C@H]2C[C@H](O)[C@@H](CO)O2)cc1C(F)(F)F | inactive | 
7 | CCCCCCCCCCCCCCCCOP(=O)([O-])OCC[N+](C)(C)C | inactive | 
8 | CCN(CC)C(=O)N(CC)CC | inactive | 
9 | CNCCC(Oc1ccccc1OC)c1ccccc1 (stereo not given) | inactive | 
10 | CCC(=O)O[C@]1(C(=O)SCF)[C@H](C)C[C@H]2[C@@H]3C[C@H](F)C4=CC(=O)C=C[C@]4(C)[C@@]3(F)[C@@H](O)C[C@@]21C |  | -0.137% [at 18.6 µM] (inactive)
11 | OCc1ccccc1O | inactive | 
12 | CCOC(=O)COc1ccc2c(c1)CC(NCC(O)c1cccc(Cl)c1)CC2 (stereo not given) | inactive | 
13 | Cc1c(N)cccc1N | inactive | 
14 | CC(=O)Oc1cc(C(C)C)c(OCCN(C)C)cc1C |  | -0.0099% [at 18.6 µM] (inactive)
15 | CCC/C=C/CO | inactive | 
16 | NCCC(O)(P(=O)(O)O)P(=O)(O)O | inactive | 
17 | CC(C)NC[C@@H](O)COc1cccc2ccccc12 | inactive | 
18 | CC/C=C\CCOC(=O)C(C)C | inactive | 
19 | CC(C)S | inactive | 
20 | CCCCOc1cc(C(=O)NCCN(CC)CC)c2ccccc2n1 |  | -0.0681% [at 18.6 µM] (inactive)

Row | SMILES | outcome | fluorescence, % of fluorescent control
21 | CC(C)NCC(O)COc1ccc(CCOCC2CC2)cc1 (stereo not given) | inactive | 
22 | CCCCCCCCCC/C=C/C#N | inactive | 
23 | Clc1cccc(-c2cc(Cl)cc(Cl)c2)c1 | inactive | 
24 | Cc1ccccc1C(=O)Nc1ccc(C(=O)N2CCCC(O)c3cc(Cl)ccc32)c(C)c1 (stereo not given) | inactive | 
25 | COc1ccccc1N1CCN(CCCNc2cc(=O)n(C)c(=O)n2C)CC1 | inactive | 
26 | CN1CCN(C2=Nc3ccccc3Oc3ccc(Cl)cc32)CC1 |  | 0.0039% [at 18.6 µM] (inactive)
27 | N#Cc1ccc(C(c2ccc(C#N)cc2)n2cncn2)cc1 | inactive | 
28 | COC(C)CCO (stereo not given) | inactive | 
29 | CCN(CC)CCNC(=O)COc1ccc(Cl)cc1 | inactive | 
30 | CCCCCCC | inactive | 
31 | C[C@]12C(=O)OC(=O)[C@H]1[C@H]1C=C[C@@H]2C1 | inactive | 
32 | CCCNC(C)(C)COC(=O)c1ccccc1 | inactive | 
33 | O=C(O)[C@@H](O)[C@H](O)[C@H](O)[C@@H](O)C(=O)O | inactive | 
34 | O=C(O)C(=O)Cc1c[nH]c2ccccc12 | inactive | 
35 | CC/C=C\CCOC(=O)CCCCC | inactive | 
36 | CC1CN(c2ccccc2)NC1=O (stereo not given) | inactive | 
37 | CO[Si](C)(C)OC | inactive | 
38 | CCOC(=O)C(Br)c1ccccc1 (stereo not given) | inactive | 
39 | CC(C)Nc1nc(N)nc(Cl)n1 | inactive | 
40 | CCOC(=O)c1ccccc1O | inactive | 
